The record followed here is PubChem BioAssay.

The term inhibition denotes the drop in the measured response relative to a control, in per cent.

Each structure is given as a SMILES string. A number with no mark means an inactive call. For part of these data: Potency and affinity values are given separately. The source made the active and inactive calls. Unless noted, no rule for the calls is given here.

Experiment [1] is described as follows: antimalarial activity against Dd2 strain (AID 2302;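 active = growth inhibition above 50% at the single 2 µM test dose, taken to imply half-maximal potency below 2 µM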;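 also: 0% = DMSO untreated growth and 100% = chloroquine plus artemisinin killed control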). To be noted: P. falciparum Dd2 in RBCs, LDH growth readout, 72 h; at 2 µM; active compounds read high.
Experiment [2] can be described thus: human hepatoma cell viability loss – ATP luminescence, cytotoxicity control for P. falciparum antimalarial project, primary screen (AID 2303;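 active = inhibition above 50%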;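 also: 0% = DMSO wells and 100% = digitonin-killed cells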). To be noted: HepG2 viability, 24-48 h, at 10 µM, active compounds read high.
Experiment [3] has as its target L-lactate dehydrogenase (Plasmodium falciparum (isolate CDC / Honduras)) (UniProt Q27743). Nature of the experiment: PfLDH activity inhibition – cell lysate, 3D7 strain, counter-screen for P. falciparum growth inhibition project (AID 2304).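 Also: 0% = vehicle and 100% = reference inhibitor.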 To be noted: P. falciparum 3D7 crude extract, LDH APAD/NBT absorbance; at 2 µM; active compounds read high. On the technique in general: A counterscreen serves to expose hits that act by an unwanted route or on another target.

Experiment [4] can be described thus: inhibition of 3D7 malaria parasite growth – strain 3D7 (AID 2306).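 Also: 0% = DMSO wells and 100% = chloroquine plus artemisinin control wells.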 The following applies: P. falciparum 3D7 erythrocytic growth, LDH absorbance, 72 h; at 2 µM; active compounds read high.
In experiment [5] the target is Calcium-dependent protein kinase 1 (Plasmodium falciparum (isolate 3D7)) (UniProt P62344). The experiment can be described thus: PfCDPK1 kinase inhibitors, biochemical, TCAMS library (AID 1159585; cut-off not given, nearly all actives have IC50 up to about 0.98 µM;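 also: inhibitors leave more ATP so luminescence rises with inhibition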). To be noted: recombinant PfCDPK1, Kinase-Glo ATP depletion luminescence. For orientation: In Kinase-Glo more light means more ATP remaining.
Sequence of Calcium-dependent protein kinase 1 (Plasmodium falciparum (isolate 3D7)) (P62344 whole entry, looked up): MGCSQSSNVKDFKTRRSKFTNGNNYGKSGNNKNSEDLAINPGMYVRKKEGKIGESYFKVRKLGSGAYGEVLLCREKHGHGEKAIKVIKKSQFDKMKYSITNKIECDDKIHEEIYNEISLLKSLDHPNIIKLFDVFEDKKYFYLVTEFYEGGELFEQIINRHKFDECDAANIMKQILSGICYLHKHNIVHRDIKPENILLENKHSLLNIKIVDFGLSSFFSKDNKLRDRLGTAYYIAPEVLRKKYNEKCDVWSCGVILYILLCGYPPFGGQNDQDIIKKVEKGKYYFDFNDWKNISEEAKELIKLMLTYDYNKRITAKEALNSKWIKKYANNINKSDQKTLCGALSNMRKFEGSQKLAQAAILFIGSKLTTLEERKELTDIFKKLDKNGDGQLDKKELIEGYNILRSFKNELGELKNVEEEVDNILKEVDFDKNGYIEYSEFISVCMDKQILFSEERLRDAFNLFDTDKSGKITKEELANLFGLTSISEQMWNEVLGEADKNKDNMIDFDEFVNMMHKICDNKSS
For experiment [6], the target named is Plasmodium falciparum protein kinase 6 (PK6, PF3D7_1337100) (UniProt Q8IDW1). The experiment can be described thus: PfPK6 kinase inhibitors, biochemical, TCAMS library (AID 1159586). The following applies: recombinant PfPK6, Kinase-Glo ATP depletion luminescence.
Sequence of Plasmodium falciparum protein kinase 6 (PK6, PF3D7_1337100) (Q8IDW1 1-305): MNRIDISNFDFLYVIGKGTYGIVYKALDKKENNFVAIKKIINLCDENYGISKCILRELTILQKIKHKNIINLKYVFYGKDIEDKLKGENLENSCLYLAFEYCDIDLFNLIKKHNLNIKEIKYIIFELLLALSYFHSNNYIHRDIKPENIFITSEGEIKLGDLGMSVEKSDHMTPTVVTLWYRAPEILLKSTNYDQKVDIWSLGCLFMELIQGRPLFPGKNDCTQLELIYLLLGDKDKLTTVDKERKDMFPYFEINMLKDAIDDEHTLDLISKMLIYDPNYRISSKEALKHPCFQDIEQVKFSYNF
Experiment [7] deals with Protein kinase 7 (PK7), Plasmodium falciparum 3D7 (PF3D7_0213400) (UniProt Q7YTF7). The experiment can be described thus: inhibition of Plasmodium PK7 catalytic activity – biochemical, TCAMS antimalarial set, Kinase-Glo luminescence (AID 1159587). The following applies: recombinant PfPK7, Kinase-Glo ATP depletion luminescence.
Sequence of Protein kinase 7 (PK7), Plasmodium falciparum 3D7 (PF3D7_0213400) (Q7YTF7 1-343): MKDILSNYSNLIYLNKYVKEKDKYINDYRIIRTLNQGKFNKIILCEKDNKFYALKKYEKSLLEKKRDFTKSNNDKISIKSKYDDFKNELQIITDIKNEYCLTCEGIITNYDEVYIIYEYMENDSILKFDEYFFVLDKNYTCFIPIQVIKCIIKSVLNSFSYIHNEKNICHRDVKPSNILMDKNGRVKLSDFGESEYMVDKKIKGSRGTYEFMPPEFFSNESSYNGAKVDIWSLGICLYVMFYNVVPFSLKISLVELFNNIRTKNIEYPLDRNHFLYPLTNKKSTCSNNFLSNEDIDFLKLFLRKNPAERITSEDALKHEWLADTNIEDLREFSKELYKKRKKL
The target in experiment [8] is Calcium-dependent protein kinase 4 (Plasmodium falciparum (isolate 3D7)) (UniProt Q8IBS5). Nature of the experiment: PfCDPK4 kinase inhibitors, biochemical, TCAMS library (AID 1159588; cut-off not given, nearly all actives have IC50 up to about 0.91 µM). The following applies: recombinant PfCDPK4, Kinase-Glo ATP depletion luminescence.
Sequence of Calcium-dependent protein kinase 4 (Plasmodium falciparum (isolate 3D7)) (Q8IBS5 whole entry, looked up): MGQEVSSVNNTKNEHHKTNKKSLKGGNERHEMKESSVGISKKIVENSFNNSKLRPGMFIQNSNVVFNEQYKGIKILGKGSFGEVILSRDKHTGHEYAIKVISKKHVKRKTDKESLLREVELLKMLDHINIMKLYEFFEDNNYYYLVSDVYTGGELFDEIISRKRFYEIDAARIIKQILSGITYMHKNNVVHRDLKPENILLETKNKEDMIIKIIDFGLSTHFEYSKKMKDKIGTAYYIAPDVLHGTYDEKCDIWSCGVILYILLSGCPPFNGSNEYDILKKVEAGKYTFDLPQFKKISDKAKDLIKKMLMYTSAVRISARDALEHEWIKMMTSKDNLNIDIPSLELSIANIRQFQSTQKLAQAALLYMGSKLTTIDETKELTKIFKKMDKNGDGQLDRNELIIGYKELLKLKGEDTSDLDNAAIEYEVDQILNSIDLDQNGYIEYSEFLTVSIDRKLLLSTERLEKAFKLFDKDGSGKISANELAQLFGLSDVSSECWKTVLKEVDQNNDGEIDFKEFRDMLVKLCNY

Sequence of L-lactate dehydrogenase (Plasmodium falciparum (isolate CDC / Honduras)) (Q27743 whole entry, looked up): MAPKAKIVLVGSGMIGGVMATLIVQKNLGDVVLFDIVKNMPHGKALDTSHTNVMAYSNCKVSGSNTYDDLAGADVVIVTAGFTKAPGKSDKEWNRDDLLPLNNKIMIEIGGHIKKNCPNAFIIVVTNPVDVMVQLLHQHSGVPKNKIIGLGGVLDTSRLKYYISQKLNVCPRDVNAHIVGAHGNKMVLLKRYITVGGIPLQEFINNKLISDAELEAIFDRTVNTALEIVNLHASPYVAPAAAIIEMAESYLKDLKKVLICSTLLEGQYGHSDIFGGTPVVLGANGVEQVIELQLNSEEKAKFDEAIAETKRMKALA

Consider `CCOC(=O)CC[C@@H](NC(=O)c1ccc(NCc2ccc3ccc4nc(C)[nH]c(=O)c4c3c2)cc1F)C(=O)N[C@@H](Cc1c[nH]c2ccccc12)C(=O)OCC`, for which the results for the growth inhibition in experiment [1] and in experiment [4] were 77% (active) and 98% (active), respectively. Moreover, the inhibition is 45% in experiment [2] and 0% in experiment [3]. For the same compound, the result in experiment [5], in experiment [6], in experiment [7] and in experiment [8] was inactive.

Regarding `O=C(Nc1ccc(NC2=NCCN2)cc1)Nc1ccc(NC2=NCCN2)cc1`, the growth inhibition in experiment [1] is 72% (active); in experiment [4], 88% (active). Also, the values for the inhibition in experiment [2] and in experiment [3] were -6% and -1%, respectively. Also, the outcome in experiment [5], in experiment [6], in experiment [7] and in experiment [8] was inactive.

In the case of `N#Cc1ccc(N(CCOc2ccc(Cl)c(Cl)c2)Cc2ccccc2C(F)(F)F)cc1C(F)(F)F`, the values for the growth inhibition in experiment [1] and in experiment [4] were 57% (active) and 90% (active), respectively. In addition, the inhibition in experiment [2] was 13%; in experiment [3], -2%. For the same compound, the result in experiment [5], in experiment [6], in experiment [7] and in experiment [8] was inactive.

Regarding `O=C(/C=C/c1ccc(Cl)c(Cl)c1)NCCCCCN1CCC(NC(=O)Nc2ccc(F)c(Cl)c2)CC1`, the growth inhibition in experiment [1] was 11%; in experiment [4], 100% (active). Besides, the inhibition was 98% (active) in experiment [2] and 5% in experiment [3]. Also, the outcome in experiment [5], in experiment [6], in experiment [7] and in experiment [8] was inactive.

For `COc1ccc(-c2ccc(NC(=O)c3cccc(Cl)c3)cc2)cc1CNC(C)C`, the growth inhibition in experiment [1] was 88% (active); in experiment [4], 100% (active). Further, the inhibition in experiment [2] is 26%; in experiment [3], 1%. Further, the result in experiment [5], in experiment [6], in experiment [7] and in experiment [8] was inactive.

On to `N#Cc1c(N2CCN(c3ccc(F)cc3)CC2)nc(N)c2c(N)nc3c(c12)CC(=O)N3C1CC1`, for which the growth inhibition in experiment [1] was 82% (active); in experiment [4], 95% (active). In addition, the results for the inhibition in experiment [2] and in experiment [3] were 2% and -8%, respectively. Besides, the outcome in experiment [5], in experiment [6], in experiment [7] and in experiment [8] was inactive.

On to `CCOc1cc2c(cc1S(=O)(=O)c1ccc(COc3ccc(C(F)(F)F)cc3)cc1)CCN(C)CC2`, for which the growth inhibition is 14% in experiment [1] and 87% (active) in experiment [4]. Also, the inhibition in experiment [2] was 27%; in experiment [3], -5%. The outcome in experiment [5], in experiment [6], in experiment [7] and in experiment [8] was inactive.

For the compound `COc1ccc(C2=C(Nc3ccc4oc5ccccc5c4c3)c3ccccc3C2=O)cc1`, the growth inhibition in experiment [1] is 92% (active); in experiment [4] it was 93% (active). Besides, the figures for the inhibition in experiment [2] and in experiment [3] were 9% and 5%, respectively. For the same compound, the outcome in experiment [5], in experiment [6], in experiment [7] and in experiment [8] was inactive.

For `CCc1cccc(-n2nc(OCC(=O)NC3CCCC3)c3cccnc32)c1`, the growth inhibition in experiment [1] is 13%; in experiment [4], 94% (active). The inhibition in experiment [2] is 2%; in experiment [3] it was -4%. For the same compound, the outcome in experiment [5], in experiment [6], in experiment [7] and in experiment [8] was inactive.

Turning to `COc1ccc(Nc2nccc(N3CCC(NC(=O)Nc4cc(C)ccc4C)C3)n2)cc1` (configuration not stated), the growth inhibition in experiment [1] is 37%; in experiment [4], 91% (active). For the same compound, the inhibition in experiment [2] is 10%; in experiment [3], -8%. For the same compound, the result in experiment [5], in experiment [6], in experiment [7] and in experiment [8] was inactive.

As for `Cc1ccc(S(=O)(=O)N(CCCN2CCN(C)CC2)Cc2csc(-c3ccc(CNCc4ccccc4)cc3)n2)cc1`, the figures for the growth inhibition in experiment [1] and in experiment [4] were 90% (active) and 97% (active), respectively. Besides, the inhibition was 15% in experiment [2] and 3% in experiment [3]. In addition, the outcome in experiment [5], in experiment [6], in experiment [7] and in experiment [8] was inactive.

Consider `CCc1sc(-c2cc(Cl)ccc2OC)nc1C(=O)NCCN1CCCCC1`, for which the growth inhibition in experiment [1] is 28%; in experiment [4], 100% (active). In addition, the values for the inhibition in experiment [2] and in experiment [3] were 3% and 2%, respectively. Moreover, the result in experiment [5], in experiment [6], in experiment [7] and in experiment [8] was inactive.

Regarding `CCOc1ccc(Br)cc1/C=C/C(=O)Nc1ccc(C2CCN(C)CC2)cc1`, the growth inhibition in experiment [1] was 71% (active); in experiment [4], 100% (active). For the same compound, the figures for the inhibition in experiment [2] and in experiment [3] were 30% and -2%, respectively. Also, the outcome in experiment [5], in experiment [6], in experiment [7] and in experiment [8] was inactive.

Turning to `CC1(C)N=C(N)N=C(N)C1c1ccc(Cl)cc1` (configuration not stated), the growth inhibition in experiment [1] is -2%; in experiment [4], 96% (active). Besides, the results for the inhibition in experiment [2] and in experiment [3] were 16% and 1%, respectively. The result in experiment [5], in experiment [6], in experiment [7] and in experiment [8] was inactive.

On to `COc1cccc(C(=O)Nc2ccc(S(=O)(=O)c3cc4c(cc3OC)CCN(C)CC4)cc2)c1`, for which the growth inhibition in experiment [1] is 3%; in experiment [4] it was 86% (active). Besides, the inhibition is -11% in experiment [2] and -1% in experiment [3]. Also, the result in experiment [5], in experiment [6], in experiment [7] and in experiment [8] was inactive.

Consider `CNc1ccc(CNCc2cccc(-c3ccc(-c4nc5ccccc5[nH]4)cc3)c2)cc1`, for which the growth inhibition in experiment [1] was 80% (active); in experiment [4], 102% (active). Besides, the figures for the inhibition in experiment [2] and in experiment [3] were 18% and -5%, respectively. Also, the result in experiment [5], in experiment [6], in experiment [7] and in experiment [8] was inactive.

As for `O=C(N[C@H]1CCN(Cc2ccc(OCCCN3CCCCC3)cc2)C1)c1ccc(Oc2ccccc2)cc1`, the growth inhibition is 11% in experiment [1] and 96% (active) in experiment [4]. The results for the inhibition in experiment [2] and in experiment [3] were 56% (active) and 6%, respectively. The result in experiment [5], in experiment [6], in experiment [7] and in experiment [8] was inactive.

With `COc1cc(C)ccc1N1CCN(CCCCNC(=O)c2ccc(NC(=O)c3ccc(Cl)cc3)cc2)CC1`, the growth inhibition is 31% in experiment [1] and 99% (active) in experiment [4]. Moreover, the inhibition in experiment [2] is 30%; in experiment [3], 4%. Also, the result in experiment [5], in experiment [6], in experiment [7] and in experiment [8] was inactive.

With `COCc1nc(N)nc(N)c1-c1ccc(Cl)c(Cl)c1`, the growth inhibition in experiment [1] was 1%; in experiment [4], 84% (active). Further, the inhibition was 4% in experiment [2] and -1% in experiment [3]. The result in experiment [5], in experiment [6], in experiment [7] and in experiment [8] was inactive.

Turning to `NCc1cccc(-c2ccc(CNC3CCN(Cc4ccccc4)CC3)cc2)c1`, the growth inhibition in experiment [1] was 3%; in experiment [4] it was 95% (active). Besides, the inhibition is 2% in experiment [2] and 0% in experiment [3]. The result in experiment [5], in experiment [6], in experiment [7] and in experiment [8] was inactive.

For the compound `COc1cc(NCCCNCc2cn(S(=O)(=O)c3ccccc3)c3ccccc23)nc2ccccc12`, the values for the growth inhibition in experiment [1] and in experiment [4] were 77% (active) and 101% (active), respectively. Besides, the inhibition is 36% in experiment [2] and 4% in experiment [3]. In addition, the outcome in experiment [5], in experiment [6], in experiment [7] and in experiment [8] was inactive.

As for `Cc1cccc2[nH]c(-c3ccc(-c4ccc(CN5CCN(CC6CCCN(C)C6)CC5)cc4)cc3)nc12` (configuration not stated), the values for the growth inhibition in experiment [1] and in experiment [4] were 99% (active) and 101% (active), respectively. For the same compound, the inhibition in experiment [2] was 91% (active); in experiment [3], -7%. Further, the result in experiment [5], in experiment [6], in experiment [7] and in experiment [8] was inactive.

Regarding `O=C(Nc1nc2cc(S(=O)(=O)NCCCN3CCOCC3)ccc2n1CCCn1ccnc1)c1ccc(Cl)cc1`, the growth inhibition in experiment [1] is -6%; in experiment [4], 95% (active). Besides, the inhibition in experiment [2] was -27%; in experiment [3] it was -1%. For the same compound, the result in experiment [5], in experiment [6], in experiment [7] and in experiment [8] was inactive.

As to `CC1CCCCN1Cc1cccc(-c2c[nH]c3nc(NC4CCCC4)ncc23)c1` (configuration not stated), the growth inhibition is 14% in experiment [1] and 93% (active) in experiment [4]. Moreover, the results for the inhibition in experiment [2] and in experiment [3] were -1% and -2%, respectively. For the same compound, the outcome in experiment [5], in experiment [6], in experiment [7] and in experiment [8] was inactive.
